Drawing on PubChem BioAssay (NCI), this text covers growth for 14 compounds.

What all share (experiment): NCI-60 one-dose screen, 48 h (100 = growth as untreated, 0 = no growth, -100 = all killed)
What all share (conditions): 10 µM unless noted

The subject of test [1] is SR leukemia.
For test [2], the system named is RPMI-8226 leukemia.
The subject of test [3] is OVCAR-8 ovarian.
Test [4] has as its system OVCAR-5 ovarian.
Test [5] has as its system OVCAR-4 ovarian.
Test [6] relates to SK-OV-3 ovarian.
In test [7] the test system is IGROV1 ovarian.
The subject of test [8] is OVCAR-3 ovarian.
Test [9] concerns HS 578T breast.
Test [10] relates to NCI/ADR-RES ovarian.

The structures appear in SMILES notation. Compounds without any hit were thinned out: in the full panel of roughly 83,000, 20% have a hit.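 Percent growth is the endpoint: 0 to 100 indicates growth inhibition (40 means 60% inhibition), 0 means no net growth, and negative values indicate cell death.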 Unmarked numbers belong to inactive results. The source made the active and inactive calls. The calls were made as follows: active = growth percent below 10; inactive = the rest.

`CCOC(=O)c1c(NC(=O)c2ccc(C(C)C)cc2)sc2c(CN(C)C)c(O)ccc12`: the growth in [1] is -21.5% (active); in test [2], -20% (active); in [3], 89.1%; in test [4] it was 64.1%; in test [5], 87.2%; in test [6] it was 99.2%. Besides, the growth was 72.5% in test [7], 96.1% in test [8], 86.2% in test [9] and 72.6% in test [10].

For `Cc1nc(-c2ccccc2)cc2c(O)c(C(=O)NN)[nH]c(=O)c12`, the growth in test [1] is 106%; in [2], 103%; in test [3] it was 106%; in [4], 110%; in [5], 112%; in test [6], 103%. The growth in test [7] is 7.89% (active); in test [8], 105%; in test [9] it was 109%; in test [10], 118%.

`CCN1C(=O)N(CC)C2C1NN=c1s/c(=C\c3ccc(Cl)cc3Cl)c(=O)n12` (stereo not given): the growth in [1] was 12.3%; in test [2], 16.5%; in [3], 10.8%; in [4], 28.2%; in [5] it was 46.1%; in test [6], 29.2%. For the same compound, the growth in [7] is 13.4%; in [8], -43.3% (active); in test [9], 15.8%; in test [10], 5.65% (active).

Take `N#Cc1c(-c2ccc(Cl)cc2)nc(SCC(=O)NC2=NN=C(c3ccccc3)CS2)[nH]c1=O`: the growth in test [1] was 42.7%; in test [2] it was 73.5%; in test [3], 101%; in [4], 112%; in test [5], 83.4%; in test [6], 47.5%. For the same compound, the growth in test [7] was 90.4%; in test [8], 83.7%; in test [9], 93.7%; in test [10], 86.7%.

On to `CC1(c2ccccc2O)NN=C(/N=C/c2cccc([N+](=O)[O-])c2)N1C(Cc1c[nH]c2ccccc12)C(=O)O` (stereo not given), for which the growth is 87.7% in test [1]; 81.3% in [2]; 88.7% in test [3]; 106% in test [4]; 90.2% in test [5]; 61.3% in [6]. Moreover, the growth in test [7] is 62%; in test [8], 95%; in test [9], 95.8%; in [10] it was 97.1%.

Turning to `CCNC(=O)c1[nH]cc(-c2ccccc2)c1-c1cc(OC)c2c(c1OC)OCO2`, the growth was 93% in test [1]; 99% in test [2]; 98.9% in [3]; 98.5% in [4]; 98.6% in [5]; 90.3% in [6]. The growth in test [7] was 88.5%; in [8], 104%; in test [9], 93.2%; in test [10] it was 93%.

On to `CN([O-])c1nc(N(C)[O-])nc(N2CCOCC2)n1.CN([O-])c1nc(N(C)[OH2+])nc(N2CCOCC2)n1.[Fe+3]`, for which the growth in test [1] is 67.3% [100 µM]; in test [2] it was 81% [100 µM]; in test [3], 85.6% [100 µM]; in [4] it was 110% [100 µM]; in test [5], 120% [100 µM]; in test [6] it was 110% [100 µM]. For the same compound, the growth in test [7] was 112% [100 µM]; in test [8], 60% [100 µM]; in test [9], 98.2% [100 µM]; in test [10], 104% [100 µM].

`CN1CCN(c2ccc(NC(=O)c3nc4ccc5[nH]ncc5c4c4c3CCCC4)cc2C(F)(F)F)CC1`: the growth in test [1] is 13.6%; in [2] it was 24.1%; in test [3], 3.3% (active); in test [4], 85.5%; in [5], 65.2%; in test [6] it was 100%. For the same compound, the growth in test [7] is 4.75% (active); in [8], 11.5%; in test [9], 77.6%; in [10], 70%.

Consider `N#Cc1c(N)nnn1Cc1cc(=O)oc2c1ccc1ccccc12`, for which the growth was 105% in test [1]; 97.8% in test [2]; 96.8% in [3]; 108% in test [4]; 108% in test [5]; 86% in test [6]. In addition, the growth in [7] is 101%; in [8] it was 103%; in test [9], 101%; in test [10] it was 99.4%.

As for `O=C(c1ccccc1)C1C(=O)N2C(=S)N(c3ccccc3)C(=O)C2C1c1ccc(Cl)cc1` (stereo not given), the growth in test [1] was 101%; in test [2], 103%; in test [3] it was 94.8%; in [4], 102%; in test [5], 90.8%; in test [6], 88%. Further, the growth was 54.2% in test [7], 95.6% in test [8], 88.9% in test [9] and 96.4% in test [10].

For `Nc1ncnc2c1N=C(c1ccc(Cl)cc1)CC(c1ccc3c(c1)OCO3)N2` (stereo not given), the growth was 77.3% in [1]; 60.3% in test [2]; 91.7% in [3]; 85.6% in [4]; 98.6% in test [5]; 21% in [6]. The growth in test [7] is 46%; in test [8], 85.5%; in [9] it was 93.8%; in test [10], 98.2%.

In the case of `C1=CN2CC(c3ccccc3)=NNC2c2ccccc21` (stereo not given), the growth in test [1] was 97%; in [2], 69.8%; in [3], 92%; in [4], 106%; in [5] it was 83%; in test [6], 92.2%. In addition, the growth in [7] was 22.8%; in test [8], 81.5%; in test [9] it was 86.7%; in test [10], 80.6%.

Regarding `CC(C)c1ccc(NC(=O)Nc2ccc(NC(=O)CCCC(=O)NOCc3ccccc3)cc2)cc1`, the growth in test [1] is 73.4%; in test [2] it was 91.1%; in [3] it was 96.7%; in test [4] it was 89.2%; in test [5], 89.2%; in test [6] it was 97.4%. In addition, the growth was 91.5% in [7], 94% in test [8], 85.7% in [9] and 99.1% in test [10].

Turning to `C1=C(N2CCCC2)CCC1`, the growth in test [1] is 112%; in [2] it was 95.4%; in [3], 104%; in test [4], 86.2%; in test [5] it was 98.8%; in [6], 131%. Besides, the growth was 108% in test [7], 106% in test [8], 102% in [9] and 104% in test [10].
